From PubChem BioAssay
PNC inhibitor: blocks assembly of the perinucleolar compartment. PC3M PTB-GFP, PNC prevalence imaging, 16 h; hits give low values. activity change (PNC), negative = inhibition, % at 10 µM. 140,000 tested, 3.1% active;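 active means readout at or below -70, meaning at least 70% loss of cells showing the perinucleolar compartment, a nuclear body marking cancer cells; inconclusive means readout between -30 and a set limit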;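 further: plate controls were DMSO wells for no effect and camptothecin positive control wells for full effect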
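Read-out is percentage of cells bearing a perinucleolar compartment, from automated 20x imaging of fixed, Hoechst-stained PC3M PTB-GFP cells. Cells were seeded 4 h, then exposed 16 h to compound (23 nl of library stock) in duplicate plates.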
ALDH1A1 inh: ALDH1A1 (human) enzyme inhibition | 220,000 tested, 7.3% active | AID 1030 | Purified ALDH1A1, NADH fluorescence, propionaldehyde substrate | Potency, µM (doses to about 75.3 µM), inactives show top-dose activity, negative = inhibition, most hits filed as inhibitors;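 further: potency means the concentration at half of the fitted maximal effect; plate controls were no enzyme wells and a reference inhibitor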
HTT aggregate: reduces HttQ103-GFP aggregates in PC12 cells. AID 1688. PC12 HttQ103-GFP aggregates, Acumen cytometry, 40 h. 220,000 tested, 1.1% active. Potency, µM (titrated, usually from 46.1 µM), for the others: top-dose activity change, negative = inhibition, hits mostly inhibitors; active means well fitted curve in the direction sought with a large enough effect; inconclusive means small, poorly fitted or top-dose-only effect, or another doubt; inactive means no such curve, though single readings can be large; an effect the other way counts as inactive or inconclusive; further: potency means the concentration at half of the fitted maximal effect; on the % scale 0 is the no-effect control and ±100 the full control effect; nearly all actives have a fitted effect of over 60% in size
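Aggregate formation scored by laser-scanning cytometer (488 excitation, 500–530 emission) in lysed PC12 cells expressing Q103-GFP after 100 nM tebufenozide induction; library tested in dose series, with ATPLite reagent added in the multiplex.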
HTT cytoprotect: cytoprotection in Huntington HTT-Q103 PC12 cell model; 230,000 tested, 0.14% active; Potency, µM (doses to about 56.4 µM), inactives show cytoprotection (ATP increase), usual class: activators; AID 1471; PC12 HTT-Q103 induced, cytoprotection, ATP luminescence, 40 h; active means well fitted curve in the direction sought with a large enough effect; inconclusive means small, poorly fitted or top-dose-only effect, or another doubt; inactive means no such curve, though single readings can be large; an effect the other way counts as inactive or inconclusive; further: potency means the concentration at half of the fitted maximal effect; % of control where 0% means no effect; nearly all actives have a fitted effect of over 45% in size
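Compounds added alongside 100 nM tebufenozide, which induces toxic Q103 huntingtin exon 1-GFP in stable PC12 cells; surviving cells quantified by luminescent ATP measurement. Medium: phenol red-free DMEM, 5% equine and 5% calf serum.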
RGS12 GoLoco inh: RGS12 GoLoco-Gai1 interaction inhibition. P63096. Potency, µM (top dose mostly 61.6 µM), for inactives: top-dose activity, negative = inhibition, most hits filed as inhibitors. 230,000 tested, 0.44% active. Gai1:RGS12 GoLoco peptide FP, rhodamine, 10 min; active means well fitted inhibition curve with a large enough effect, not every such curve was filed as active; inactive means no such curve, though single readings can be large or run the other way; further: potency means the concentration at half of the fitted maximal effect; on the % scale 0 is the no-effect control and ±100 the full control effect; nearly all actives have a fitted effect of over 30% in size
Target sequence (P63096 whole entry, looked up): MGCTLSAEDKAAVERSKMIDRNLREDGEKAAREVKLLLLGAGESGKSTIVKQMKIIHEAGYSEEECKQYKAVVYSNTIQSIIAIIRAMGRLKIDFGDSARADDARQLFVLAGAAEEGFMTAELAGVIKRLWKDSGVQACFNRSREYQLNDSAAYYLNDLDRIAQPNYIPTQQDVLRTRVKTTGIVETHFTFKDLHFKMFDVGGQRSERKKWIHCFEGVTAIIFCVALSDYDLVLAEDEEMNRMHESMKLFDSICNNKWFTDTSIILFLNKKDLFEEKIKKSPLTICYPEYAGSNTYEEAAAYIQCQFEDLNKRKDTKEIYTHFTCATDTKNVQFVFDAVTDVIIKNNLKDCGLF
HPGD block: inhibitors of human 15-hydroxyprostaglandin dehydrogenase (HPGD). Potency, µM, for inactives: top-dose activity change, negative = inhibition, hits mostly inhibitors. purified HPGD, NADH fluorescence kinetic, PGE2 substrate. P15428. 150,000 tested, 4.3% active; further: potency means the concentration at half of the fitted maximal effect; on the % scale 0 is the no-effect control and ±100 the full control effect
Target sequence (P15428 whole entry, looked up): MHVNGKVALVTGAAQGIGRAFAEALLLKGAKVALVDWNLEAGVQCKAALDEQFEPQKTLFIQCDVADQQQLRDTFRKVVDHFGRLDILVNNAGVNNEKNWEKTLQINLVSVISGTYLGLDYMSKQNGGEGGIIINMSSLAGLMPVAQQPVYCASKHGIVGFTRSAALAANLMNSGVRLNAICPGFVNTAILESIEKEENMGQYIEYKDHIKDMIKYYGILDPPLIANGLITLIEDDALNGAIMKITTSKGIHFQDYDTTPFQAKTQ
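NADH formation kinetics: reaction with 30 uM PGE2 and 1 mM NAD+ (final), 20 nM enzyme, Tris-HCl pH 8 with Tween 20, after 15 min compound preincubation at room temperature. Fluorescence change, last versus first of five reads.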
* marks the source's active call; other numbers are inactive results; ? = inconclusive; . = no result given; [ ] = another dose, or the depositor's remark. This is a sample that favours compounds with a hit; in the whole collection about 11% have one here. Unless noted, the call rests on the fitted dose curve; in most records, active means well fitted inhibition curve with a large enough effect (not every such curve was filed as active); inconclusive means small, poorly fitted or top-dose-only effect, or another doubt; inactive means no such curve, though single readings can be large or run the other way.

SMILES | PNC inhibitor | ALDH1A1 inh | HTT aggregate | HTT cytoprotect | RGS12 GoLoco inh | HPGD block
CC(C)n1c(SCC(=O)Nc2nc3c(s2)CCCC3)nc2c1c(=O)n(C)c(=O)n2C | -100* | -22% | 13µM* | 4%[10 µM] | 8% | -16%
O=C(O)CCC(O)=C1S(=O)(=O)OCCOS1(=O)=O | . | 8%[13.5 µM] | . | 3%[10 µM] | 2%[14.2 µM] | -5%
CCn1cc(C2=NOC(C(=O)Nc3cccc(C(C)=O)c3)C2)c(C)n1 (stereo not given) | ? | 3% | 0.79µM* | 8%[10 µM] | 1% | -11%
COCCn1c(=O)c(-c2ccc(OC)cc2)nc2cnc(N3CCOCC3)nc21 | . | ? | . | 6% | -2% | .
Cc1cc(NC(=O)CSc2nnc(NC(=O)C3CC(=O)N(c4ccccc4C)C3)s2)no1 (stereo not given) | ? | 20µM* | 4% | 14%[10 µM] | 34% | -21%
CN(C)CC(O)COc1cc2ccccc2cc1C(=O)N1CCCCC1 (stereo not given) | 8 | -1% | -5% | -10% | 2% | 28µM*
O=C(NCc1ccco1)C1CC(c2cc(C(F)(F)F)cc(C(F)(F)F)c2)=NO1 (stereo not given) | . | . | -7%[9.22 µM] | -49%[10 µM] | 1% | .
Cc1ccc(CNc2nc3c([nH]2)c(=O)n(C)c(=O)n3C)cc1 | 1 | -11% | -20% | -2% | 3% | -10%
Cc1cc2c(cc1C)C(=O)NC(C)(C)C2 | 18 | -15% | 10µM* | -3% | 0% | -12%
Clc1ccc(OCc2nc(-c3ccc(Br)o3)no2)cc1 | 4 | 4% | 4% | -12% | 3% | -6%
CN(C)C(=O)COC(=O)c1ccccc1Nc1ccc(SC(F)F)cc1 | -105* | ? | 5% | -14%[10 µM] | 3% | ?
CCc1nc2c(nnn2Cc2ccc(F)cc2)c(=O)[nH]1 | ? | -8% | 1% | 0% | 16% | 14µM*
N#CCCCS(=O)(=O)c1nnnn1-c1ccc(F)cc1Br | . | 18µM* | . | 7.1µM* | 6% | -10%
COc1ccc2c(c1)O[C@@H]1c3ccc(OC)cc3OCC21 (stereo not given in full) | . | 0% | . | -40% | 1% | 0%
Cc1nc2ccccc2c2nc(N)nn12 | -100* | -2% | 2% | 3%[10 µM] | 3% | -26%
O=C1NN(c2ccccc2)C(=O)/C1=C\c1ccc(-c2cc([N+](=O)[O-])ccc2O)o1 | . | ? | 38%[9.22 µM] | 28%[10 µM] | 65% | .
Cc1cccc2cc(CN(Cc3ccc(F)cc3)Cc3nnnn3C3CCCC3)c(=O)[nH]c12 | -18 | 14µM* | 2% | -29% | 7% | 7%
COc1ccc(-c2csc(NC(=O)C3=NN(c4ccccc4)C(=O)CC3)n2)cc1 | . | ? | -28% | -189% | 53% | .
CCOC(=O)N1CCC(=NNc2ncc(C(F)(F)F)cc2Cl)CC1 | . | ? | -3% | -35% | 11% | .
Cc1coc(C)c1C(=O)CC1(O)C(=O)N(CCc2ccccc2)c2ccccc21 (stereo not given) | 22 | 4.5µM* | ? | -4% | 72% | ?
CCCCNCc1cc2ccccc2o1 | . | . | -5%[9.22 µM] | 5%[10 µM] | -1% | .
CCOC(=O)C1=C(c2ccccc2)N=c2s/c(=C\c3cccc(O)c3)c(=O)n2C1c1cccs1 (stereo not given) | 10 | -4% | -5% | -37% | 7% | -9%
CCOC(=O)c1c(-c2ccc(F)cc2)csc1/N=C/N(C)C | . | 1% | 5% | . | -8% | .
Cc1nn(-c2ccccc2)c2c1C(c1cccs1)C(C#N)=C(N)O2 (stereo not given) | -27 | 11µM* | 9% | -13% | 4% | ?
O/N=C\c1ccc(-c2ccccc2)o1 | ? | 2% | 0% | -19%[10 µM] | 12% | 14µM*
SMILES | PNC inhibitor | ALDH1A1 inh | HTT aggregate | HTT cytoprotect | RGS12 GoLoco inh | HPGD block
Cc1nc2sc3c(c2c(=O)o1)CCCC3 | -28 | 1% | 19% | -7% | 2% | -6%
C=CS(=O)(=O)c1ccc(Oc2ccc(S(=O)(=O)C=C)cc2)cc1 | -134* | 0.032µM* | . | 11%[10 µM] | -19% | -20%
Cc1nnc(N/N=C/c2ccco2)n1N | . | 8% | -20% | -102% | 8% | .
O=C(CN1CCCN(S(=O)(=O)c2ccc(Br)cc2)CC1)Nc1ccc2c(c1)OCO2 | 16 | 11µM* | 11% | 25%[1.9 µM] | 10% | -8%
COc1ccc(CCNC(=O)CN2CCN(c3cccc(Cl)c3)CC2)cc1OC | -91* | -9% | 4% | -18% | 5% | -7%
CCOc1ccc(C2c3c(oc4cc(C)c(C)cc4c3=O)C(=O)N2CCCN2CCOCC2)cc1 (stereo not given) | 13 | 7.9µM* | ? | -18% | 1% | -19%
Oc1c(Br)cc(Br)cc1/C=N/NC(=S)N[C@H]1CC2C=CC1C2 (stereo not given in full) | . | 13µM* | -25%[9.22 µM] | -50%[10 µM] | -10% | .
Cc1nn(-c2ccccc2)c(C)c1NC(=O)Cc1cccs1 | 39 | -4% | -2% | -26% | 3% | 16µM*
Cc1ccc(C)c(NC(=O)c2ccccc2NS(=O)(=O)c2cc([N+](=O)[O-])ccc2C)c1 | 107 | 13% | 2.8µM* | -52%[10 µM] | 0% | -3%
O=C(c1ccco1)N1CCN(C(=O)c2cc(-c3ccccn3)nc3ccc(Cl)cc23)CC1 | 41 | ? | -11% | -28% | 45% | ?
COCc1cc(C)nc2sc(C(=O)N3CCN(c4ccccc4)CC3)c(N)c12 | -14 | ? | 18% | 8% | 5% | ?
COc1ccccc1N/C=C/c1onc(C)c1[N+](=O)[O-] | . | 10% | 0% | -84% | 40% | .
O=C(CNCC1CCCO1)Nc1ccccc1N1CCOCC1 (stereo not given) | -86* | ? | -4% | -1%[10 µM] | 4% | -4%
COc1ccc(-c2nc3cnc(Oc4ccccc4)nc3n(C3CC3)c2=O)cc1 | . | ? | . | -39% | 4% | ?
CC1CCN(CCC(=O)Nc2ccc3c(c2)CCC3)CC1 | ? | 6% | -6% | 1%[10 µM] | 8% | 3%
CN(C)c1ccnc2sc(C(=O)c3ccc(Br)cc3)c(N)c12 | . | ? | 6% | -40% | 22% | .
CCCCSc1nc(SCC(=O)NCc2ccco2)c2c3c(sc2n1)COC(C)(CC)C3 (stereo not given) | -10 | 22µM* | 6% | -17% | 15% | -25%
COc1ccc(CCN2C(=S)NC3CC2(C)Oc2ccc([N+](=O)[O-])cc23)cc1OC (stereo not given) | 15 | -1% | 10µM* | -81% | 6% | -20%
